Measured values taken from PubChem BioAssay (NCI).
Compounds without any hit were thinned out: in the full panel of roughly 83,000, 20% have a hit.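 For each line, cells grew in 96-well plates with the test compound present at a single concentration for 48 hours.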 Calls of active or inactive are those of the source. The calls were made as follows: active = growth percent below 10; inactive = the rest.

Experiments:
Assay in all cases: NCI-60 one-dose screen, 48 h (100 = growth as untreated, 0 = no growth, -100 = all killed)
Conditions in all cases: 10 µM unless noted
[1] = test system: NCI-H23 lung
[2] = test system: NCI-H226 lung
[3] = test system: NCI-H322M lung
[4] = test system: HOP-62 NSCLC
[5] = test system: NCI-H460 lung
[6] = test system: HOP-92 NSCLC
[7] = test system: NCI-H522 lung
[8] = test system: A549/ATCC NSCLC
[9] = test system: 786-0 renal
[10] = test system: DU-145 prostate
[11] = test system: K-562 leukemia
[12] = test system: MALME-3M melanoma
[13] = test system: MDA-MB-231 breast
[14] = test system: RXF 393 renal
[15] = test system: SF-268 CNS
[16] = test system: SF-295 CNS
[17] = test system: SF-539 CNS
[18] = test system: UACC-257 melanoma
[19] = test system: M14 melanoma

Measured: growth

CCCc1nc2ccccn2c1Nc1ccc(C(=O)NO)cc1
inactive: [1] 61.4% | [2] 92.6% | [3] 97.4% | [4] 90.4% | [5] 85.9% | [6] 103% | [7] 64.9% | [8] 97.1% | [9] 95.5% | [10] 88.3% | [11] 89.5% | [12] 86.7% | [13] 111% | [14] 96% | [15] 94.2% | [16] 93.8% | [17] 99.3% | [18] 76.1% | [19] 89.6%

COc1ccc(-c2cc(-c3cc(OC)ccc3OC)[nH]c(=O)c2C#N)cc1
inactive: [1] 64.3% | [2] 69.5% | [3] 91.7% | [4] 48.1% | [5] 32.4% | [6] 55.3% | [7] 16.7% | [8] 46.3% | [9] 63.5% | [10] 74.2% | [11] 25.4% | [12] 52.4% | [13] 55.4% | [14] 71.1% | [15] 60.3% | [16] 31% | [17] 50.3% | [18] 59.3% | [19] 29.1%

COc1ccc(C2CC(c3ccccc3)=NN2c2nc(C)c(C(C)=O)s2)cc1 (centres undefined)
inactive: [1] 99.3% | [2] 101% | [3] 98.6% | [4] 101% | [5] 106% | [6] 95.4% | [7] 88.3% | [8] 98.7% | [9] 101% | [10] 102% | [11] 95% | [12] 95.2% | [13] 96.6% | [14] 94.1% | [15] 91.3% | [16] 99% | [17] 94.3% | [18] 102% | [19] 97.3%

OCCCCc1nccc2c1[nH]c1ccccc12
inactive: [1] 98.8% | [2] 90.7% | [3] 88.9% | [4] 95.3% | [5] 104% | [6] 104% | [7] 117% | [8] 72.6% | [9] 102% | [10] 114% | [11] 79.8% | [12] 115% | [13] 94.8% | [14] 65.7% | [15] 105% | [16] 102% | [17] 90.8% | [18] 113% | [19] 102%

Cc1[nH]c(-c2nc3ccccc3[nH]2)c(C)c1C(=O)NNc1ccc(Cl)cc1
inactive: [1] 91% | [2] 84.1% | [3] 89.6% | [4] 98.7% | [5] 103% | [6] 90.6% | [7] 80.9% | [8] 93.1% | [9] 94.7% | [10] 105% | [11] 94.1% | [12] 94.5% | [13] 79.2% | [14] 103% | [15] 95.3% | [16] 109% | [17] 95.7% | [18] 91% | [19] 102%

O=c1cc(-c2ccc(OCc3ccccc3)cc2)oc2c(I)c(OCc3ccccc3)cc(OCc3ccccc3)c12
inactive: [1] 103% | [2] 90% | [3] 96.6% | [4] 125% | [5] 99.2% | [6] 108% | [7] 91.5% | [8] 96.4% | [9] 96.8% | [10] 105% | [11] 84.3% | [12] 107% | [13] 110% | [14] 139% | [15] 99% | [16] 99% | [17] 100% | [18] 95.9% | [19] 95.6%

CCO/C=N/C1=C(C#N)C(c2ccc(OC)cc2)c2c(c3ccccc3n(C)c2=O)O1 (centres undefined)
inactive: [1] 101% | [2] 95.2% | [3] 101% | [4] 91.5% | [5] 105% | [6] 101% | [7] 90.2% | [8] 97.8% | [9] 105% | [10] 106% | [11] 102% | [12] 96.5% | [13] 101% | [14] 104% | [15] 99.2% | [16] 101% | [17] 98.6% | [18] 102% | [19] 103%

COC(=O)CNC(=O)C(=O)c1c(O)c(O)c(C(C)C)c2cc(C)c(-c3c(C)cc4c(C(C)C)c(O)c(O)c(C(=O)C(=O)NCC(=O)OC)c4c3O)c(O)c12
inactive: [1] 17.8% | [2] 54.6% | [3] 22.1% | [4] 18.5% | [8] 11% | [9] 33.9% | [10] 24.9% | [11] 14.7% | [12] 46.2% | [14] 53.8% | [15] 26.8% | [17] 18.9% | [18] 52.1% | [19] 36.7%
active: [5] 5.29% | [6] -7.96% | [7] -0.907% | [13] -13.6% | [16] 1.96%

CCN1CCN(c2ccc(Nc3cc(-c4cccnc4Nc4c(Cl)c(OC)cc(OC)c4Cl)ncn3)cc2)CC1
inactive: [1] 63.8% | [2] 47% | [3] 68.7% | [4] 40.6% | [5] 23.7% | [6] 54.5% | [7] 75.9% | [8] 39.9% | [9] 89.2% | [10] 62.9% | [11] 44.5% | [12] 76.2% | [13] 85.8% | [14] 34.3% | [15] 65.1% | [16] 79.5% | [17] 47.1% | [18] 91.6% | [19] 72.9%

C=C1c2c(C)nn(-c3ccc(S(N)(=O)=O)cc3)c2N(C)C23CC1C1(C)c4c(C)nn(-c5ccc(S(N)(=O)=O)cc5)c4N(C)C(C)(CC12)C3 (centres undefined)
inactive: [1] 51.4% | [2] 40.7% | [3] 75.7% | [4] 48.2% | [5] 12.4% | [6] 50.1% | [7] 44% | [8] 17.6% | [9] 41.9% | [10] 43.6% | [11] 29.9% | [12] 61.6% | [13] 39.6% | [14] 33.3% | [15] 42.2% | [16] 30.1% | [17] 57.1% | [18] 49% | [19] 20.6%

O=C1Nc2ccc(Cl)cc2/C1=N/N=C/c1c[nH]c2ccccc12
inactive: [1] 86.1% | [2] 81.9% | [3] 75.5% | [4] 80.4% | [5] 72% | [6] 93.1% | [7] 73.2% | [8] 87.2% | [9] 95.8% | [10] 64.2% | [11] 88.4% | [12] 82.8% | [13] 64.3% | [14] 62.7% | [15] 76.2% | [16] 103% | [17] 82.6% | [18] 98.8% | [19] 72%

CC(C)(C)Nc1c(-c2c3ccccc3cc3ccccc23)nc2ccccn12
inactive: [1] 77.4% | [2] 83.9% | [3] 71.2% | [4] 65.1% | [5] 77% | [6] 45% | [7] 59.1% | [8] 49.4% | [9] 72% | [10] 92.7% | [11] 42% | [12] 80.6% | [13] 80.7% | [14] 82.4% | [15] 82.9% | [16] 69.7% | [17] 78.2% | [18] 75.5% | [19] 70.3%

N#Cc1c(-c2ccccc2)nc(SCC2CO2)nc1N1CCOCC1 (centres undefined)
inactive: [1] 71.4% | [2] 75% | [3] 65.8% | [4] 54.3% | [5] 67.6% | [6] 18.3% | [7] 57.9% | [8] 83.8% | [9] 65.5% | [10] 87.5% | [11] 97.4% | [12] 25.7% | [13] 71.4% | [14] 31.5% | [15] 69.7% | [17] 85.6% | [18] 69.2% | [19] 84%
active: [16] 9.14%

CCNCCNc1cc(-c2ccc(C(F)(F)F)cc2)c(C#N)c2nc3cc(Cl)c(Cl)cc3n12
active: [1] -76.6% | [3] -95.4% | [4] -82.4% | [5] -71.6% | [6] -83.5% | [7] -73.3% | [8] -88.4% | [9] -78% | [10] -93% | [11] -63.7% | [12] -77.9% | [13] -73.2% | [14] -96.3% | [15] -76.3% | [16] -91.2% | [17] -92.9% | [18] -85.4% | [19] -81.5%
inactive: [2] 99.8%

CCCCCOC(=O)c1cccc(NC(=O)CN(CC)CC)c1
inactive: [1] 102% | [2] 96.7% | [3] 97.6% | [4] 86.8% | [5] 111% | [6] 75.6% | [7] 62% | [8] 95.7% | [9] 81.2% | [10] 104% | [11] 103% | [12] 94.8% | [13] 117% | [14] 106% | [15] 104% | [16] 96.1% | [17] 98.6% | [18] 105% | [19] 86.9%

OC(CBr)c1ccnc2ccccc12 (centres undefined)
inactive: [1] 96.8% | [2] 92.3% | [3] 102% | [4] 99.1% | [5] 105% | [6] 89.3% | [7] 71.8% | [8] 96.3% | [9] 99.1% | [10] 109% | [11] 92% | [12] 96.3% | [13] 103% | [14] 107% | [15] 100% | [16] 96.6% | [17] 102% | [18] 99.6% | [19] 98%
